Measurements taken from PubChem BioAssay.
Records with an inconclusive call do not appear. Calls of active or inactive are those of the source.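 Rule for the calls, unless noted: active = viability at or below 30% in both replicate assays; inconclusive = viability at or below 30% in just one of the two assays; inactive = the rest.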

Experiments:
[1] = Her2 expression decrease, cell viability multiplex – SKBR3 breast tumor cells, AlphaScreen, ATP viability, primary screen (AID 461;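 active = Her2 level under about 52% in both replicate screens, with viability over 70% of control, limit read from the data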;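 for Her2 level: lower value means less Her2 protein in the cells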;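 for viability: percent of carrier control wells set as 100% viability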); settings: SKBR3 Her2 protein level, 18-24 h, measured here: SKBR3 viability, ATP luminescence, at 10 µM
[2] = biological target: Receptor tyrosine-protein kinase erbB-2 (Homo sapiens) (UniProt P04626); assay: as above; settings: 18-24 h, at 10 µM, stronger effect = lower value
[3] = reduced viability of SK-BR-3 breast cancer cells – cell-based, 24 h, human, pilot screen (AID 572;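 active = viability at or below 10% of carrier control in both of two separate runs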;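 note: compound exposure lasted between 18 and 24 h rather than exactly 24 h; 100% = carrier-treated control wells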); settings: SK-BR-3 viability, CellTiter-Glo luminescence, at 10 µM, stronger effect = lower value
[4] = HUVEC growth inhibition – cell-based, human, primary screen (AID 575); settings: HUVEC proliferation, CellTiter-Glo luminescence, 72 h; at 10 µM; stronger effect = lower value;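 note: 100% = median of untreated cell wells with 0.1% DMSO on each plate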
[5] = H69AR cell proliferation blockers – human, duplicate replicates, primary screen (AID 580;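 active = viability at or under a set limit in both replicates, limit being median viability minus 3 SD, cut at about 48% in these data, passing the limit was not always enough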;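 note: 100% = mean luminescence of untreated wells and 0% = no signal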); settings: H69AR lung tumor cells viability, ATP luminescence, 72 h; at 10 µM; stronger effect = lower value
[6] = MRP1 drug-resistance reversers in H69AR cells – cell-based, doxorubicin co-treatment, pilot screen (AID 601;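 active = viability loss from added drug above about 55%, and viability with drug at most 40%, in both replicates, limit read from the data, passing the limit was not always enough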); settings: CellTiter-Glo, 72 h, at 10 µM; for differential viability (reversal): stronger effect = higher value
[7] = doxorubicin toxicity protection in MRP-1 cells – H69AR cells, CellTiter-Glo, duplicate, MRP-1 activator project, pilot screen (AID 807;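 active = viability increase at or above a cutoff of the median across tested compounds plus 3 SD, cut at about 8.5% in these data, passing the limit was not always enough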;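 note: compound pretreatment 18-22 h then 72 h combined with doxorubicin; 0% = doxorubicin alone and 100% = vehicle without doxorubicin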); settings: H69AR viability with doxorubicin, CellTiter-Glo luminescence; at 10 µM; stronger effect = higher value
[8] = viability of HCT116 without oncogenic beta-catenin – human colon tumor cells, pilot screen (AID 823;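 active = cell viability at or below a set limit in both duplicate runs, the limit being the all-compound median minus 4 SD, cut at about 23% in these data, passing the limit was not always enough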;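 note: 0% = wells killed by 20 µM Hyamine and 100% = untreated DMSO cell wells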); settings: HCT116 beta-catenin knockout viability, CellTiter-Glo, 60 h; at 10 µM; stronger effect = lower value
[9] = viability of PTEN-null HCT116 cells – cell-based, HCT116 clonal line, CellTiter-Glo, pilot screen (AID 824;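 active = viability at or below 27.92% in each of two runs, the all-compound median minus 4 SD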;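 note: 0% = 20 µM Hyamine control and 100% = vehicle cell control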); settings: HCT116 PTEN-deleted viability, 60 h, at 10 µM, stronger effect = lower value
[10] = RAM pathway blockade in budding yeast – dse1pr::URA3 reporter, 5-FOA selection, pilot screen (AID 869;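 active = inhibition over a set limit, the all-compound mean plus 3 SD, in both replicate runs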;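 note: 0% = DMSO wells with no growth and 100% = 10 µM 1-NA-PP1 with full growth; RAM network block rescues cells from 5-FOA so hits raise OD615 growth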); settings: S. cerevisiae dse1pr::URA3 5-FOA growth, OD615, 2 d; at 10 µM; stronger effect = higher value; strain carries analog-sensitive mutant Cbk1 kinase
[11] = RAM signaling pathway blockade in yeast – S. cerevisiae, Pdr1DBD-CYC8 efflux-inhibited sensitized strain, primary screen (AID 1298;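 active = RAM network inhibition above 8.4% in each of two replicates, 3 SD over the compound average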;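 note: 0% = DMSO untreated cells without growth and 100% = 10 µM 1-NA-PP1 full growth; higher means more yeast growth rescued from 5-FOA killing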); settings: S. cerevisiae cbk1-as DSE1-URA3 strain, 5-FOA growth OD615, 2 d; at 50 µM; stronger effect = higher value
[12] = S. cerevisiae growth inhibition in restrictive medium, OD615, pilot screen, restrictive growth control, yeast lifespan reduction project (AID 706;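 active = growth inhibition above a set limit, 3 SD over mean compound inhibition, in both replicates, cut at about 43% in these data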;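 note: modified DeaD lifespan yeast strain shifted to restrictive glucose medium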); settings: OD615, 48 h, at 10 µM, stronger effect = higher value
[13] = H69AR cells + 2 uM doxorubicin, measured here: viability with 2 uM doxorubicin, stronger effect = lower value
[14] = H69AR cells, compound alone cytotoxicity

Sequence of Receptor tyrosine-protein kinase erbB-2 (Homo sapiens) (P04626 whole entry, looked up): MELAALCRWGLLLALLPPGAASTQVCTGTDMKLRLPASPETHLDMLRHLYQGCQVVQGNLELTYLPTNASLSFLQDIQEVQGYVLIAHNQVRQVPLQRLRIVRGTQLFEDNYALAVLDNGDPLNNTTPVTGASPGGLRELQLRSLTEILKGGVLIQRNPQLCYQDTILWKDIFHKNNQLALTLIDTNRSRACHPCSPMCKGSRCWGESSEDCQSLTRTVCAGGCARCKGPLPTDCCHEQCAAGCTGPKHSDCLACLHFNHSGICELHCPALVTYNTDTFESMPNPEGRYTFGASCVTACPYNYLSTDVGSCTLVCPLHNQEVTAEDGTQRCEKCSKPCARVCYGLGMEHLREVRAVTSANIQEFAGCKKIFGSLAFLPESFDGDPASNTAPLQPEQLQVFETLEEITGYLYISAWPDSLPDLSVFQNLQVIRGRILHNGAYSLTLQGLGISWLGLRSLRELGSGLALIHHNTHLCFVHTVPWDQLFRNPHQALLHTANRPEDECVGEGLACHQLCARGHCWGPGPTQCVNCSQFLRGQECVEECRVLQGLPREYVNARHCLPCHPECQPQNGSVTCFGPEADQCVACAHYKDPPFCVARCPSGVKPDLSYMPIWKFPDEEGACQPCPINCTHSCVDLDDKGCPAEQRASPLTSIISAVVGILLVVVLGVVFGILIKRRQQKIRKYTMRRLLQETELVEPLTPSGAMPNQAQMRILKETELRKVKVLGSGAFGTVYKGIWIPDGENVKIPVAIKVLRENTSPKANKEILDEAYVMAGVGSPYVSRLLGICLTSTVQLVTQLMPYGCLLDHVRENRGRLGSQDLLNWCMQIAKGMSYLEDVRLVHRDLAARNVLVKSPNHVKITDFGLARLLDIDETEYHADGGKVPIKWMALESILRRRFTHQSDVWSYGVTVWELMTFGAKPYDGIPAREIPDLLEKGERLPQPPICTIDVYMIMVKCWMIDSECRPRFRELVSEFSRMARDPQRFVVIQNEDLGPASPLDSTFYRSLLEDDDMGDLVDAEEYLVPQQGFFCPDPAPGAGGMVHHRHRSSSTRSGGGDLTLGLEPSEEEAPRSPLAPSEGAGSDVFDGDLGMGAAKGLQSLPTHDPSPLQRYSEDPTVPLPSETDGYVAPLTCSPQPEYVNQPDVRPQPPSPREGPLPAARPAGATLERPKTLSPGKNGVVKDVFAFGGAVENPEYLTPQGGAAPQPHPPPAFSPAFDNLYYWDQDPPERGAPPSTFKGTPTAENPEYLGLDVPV

For C[C@]12CC[C@@H]3c4ccc(OS(=O)(=O)O)cc4CC[C@H]3[C@@H]1CCC2=O, the viability [1] was 87%, the Her2 level [2] was 108% (inactive) and the viability [3] was 87% (inactive). For the same compound, the viability [4] was 99.6% (inactive).
With CN(C)CCCN1c2ccccc2CCc2ccccc21 the viability [1] was 105%, the Her2 level [2] was 104% (inactive) and the viability [3] was 105% (inactive). For the same compound, the viability [4] was 81% (inactive), the viability [5] was 77.7% (inactive) and the differential viability (reversal) ([6]; H69AR cells + 2 uM doxorubicin) was 4.16% (inactive). The viability [6, 13] was 73.5% and the viability [6, 14] was 77.7%.
For c1cn2cc(-c3ccc4c(c3)OCO4)nc2s1, the viability increase [7] was 1.35% (inactive), the viability [8] was 99.7% (inactive) and the viability [9] was 90.7% (inactive). For the same compound, the inhibition [10] was 1.96% (inactive) and the RAM network inhibition [11] was 0.64% (inactive).
For O=C(c1cc(-c2ccccc2O)on1)N1CCc2ccccc2C1, the viability increase [7] was -0.83% (inactive), the viability [8] was 97.9% (inactive) and the viability [9] was 90.5% (inactive). The inhibition [10] was 0.485% (inactive) and the RAM network inhibition [11] was 7.78% (inactive).
With CC(C[N+](C)(C)C)OC(N)=O (configuration not stated) the viability [1] was 101%, the Her2 level [2] was 114% (inactive) and the viability [3] was 101% (inactive). For the same compound, the viability [4] was 97.5% (inactive), the viability [5] was 99.4% (inactive) and the differential viability (reversal) ([6]; H69AR cells + 2 uM doxorubicin) was 1.13% (inactive). For the same compound, the viability [6, 13] was 98.3% and the viability [6, 14] was 99.4%.
With Cn1c([N+](=O)[O-])cnc1COC(N)=O the viability [1] was 108%, the Her2 level [2] was 105% (inactive) and the viability [3] was 108% (inactive). For the same compound, the viability [4] was 102% (inactive), the viability [5] was 102% (inactive) and the differential viability (reversal) ([6]; H69AR cells + 2 uM doxorubicin) was 16.2% (inactive). For the same compound, the viability [6, 13] was 85.7% and the viability [6, 14] was 102%.
In the case of COc1cc2nc(N3CCN(C(=O)C4CCCO4)CC3)nc(N)c2cc1OC (configuration not stated), the viability [1] is reported as 100%, the Her2 level [2] is reported as 99% (inactive) and the viability [3] is reported as 100% (inactive). The viability [4] was 98.5% (inactive), the viability [5] was 91.6% (inactive) and the differential viability (reversal) ([6]; H69AR cells + 2 uM doxorubicin) was -0.44% (inactive). It also gave a viability [6, 13] of 92% and a viability [6, 14] of 91.6%.
With CCCOc1ccc(C(=O)Nc2cc(-c3nn4c(C)nnc4s3)ccc2C)cc1 the viability increase [7] was -3.69% (inactive), the viability [8] was 101% (inactive) and the viability [9] was 92.9% (inactive). For the same compound, the inhibition [10] was 1.7% (inactive) and the RAM network inhibition [11] was 3.75% (inactive).
In the case of COc1ccc2cc(C(=O)Nc3c(C)n(C)n(-c4ccccc4)c3=O)sc(=O)c2c1OC, the viability increase [7] is reported as -1.5% (inactive), the viability [8] is reported as 97.7% (inactive) and the viability [9] is reported as 92.6% (inactive). For the same compound, the inhibition [10] was 2.33% (inactive) and the RAM network inhibition [11] was 0.16% (inactive).
For CC1(C)O[C@@H]2C[C@H]3[C@@H]4C[C@H](F)C5=CC(=O)C=C[C@]5(C)[C@@]4(F)[C@@H](O)C[C@]3(C)[C@]2(C(=O)CO)O1, the viability [1] was 94%, the Her2 level [2] was 110% (inactive) and the viability [3] was 94% (inactive). For the same compound, the viability [4] was 90.5% (inactive), the viability [5] was 94.1% (inactive) and the differential viability (reversal) ([6]; H69AR cells + 2 uM doxorubicin) was 1.96% (inactive). For the same compound, the viability [6, 13] was 92.2% and the viability [6, 14] was 94.1%.
With COc1ccc(-c2n[nH]c(C(F)(F)F)c2-c2cc3ccccc3o2)c(O)c1 the viability increase [7] was -7.49% (inactive), the viability [8] was 59.5% (inactive) and the viability [9] was 55% (inactive). For the same compound, the inhibition [10] was -1.46% (inactive) and the RAM network inhibition [11] was -1.35% (inactive).
In the case of C[C@@H]1C[C@H]2[C@@H]3C[C@H](F)C4=CC(=O)C=C[C@]4(C)[C@@]3(F)[C@@H](O)C[C@]2(C)[C@@]1(O)C(=O)CO, the viability [1] is reported as 74%, the Her2 level [2] is reported as 118% (inactive) and the viability [3] is reported as 74% (inactive). The viability [4] was 113% (inactive), the viability [5] was 92.7% (inactive) and the differential viability (reversal) ([6]; H69AR cells + 2 uM doxorubicin) was -3.78% (inactive). The viability [6, 13] was 96.5% and the viability [6, 14] was 92.7%.
In the case of COc1ccc(NC(=O)CC2SC(=Nc3ccccc3)NC2=O)c(OC)c1 (configuration not stated), the viability increase [7] is reported as 2.03% (inactive), the viability [8] is reported as 93.4% (inactive) and the viability [9] is reported as 92% (inactive). For the same compound, the inhibition [10] was 2.23% (inactive) and the RAM network inhibition [11] was 7.78% (inactive).
With CC(=O)OCC(=O)[C@@]1(O)[C@H](C)C[C@H]2[C@@H]3CCC4=CC(=O)C=C[C@]4(C)[C@@]3(F)[C@@H](O)C[C@@]21C the viability [1] was 118%, the Her2 level [2] was 116% (inactive) and the viability [3] was 118% (inactive). The viability [4] was 101% (inactive), the viability [5] was 93.5% (inactive) and the differential viability (reversal) ([6]; H69AR cells + 2 uM doxorubicin) was -15.8% (inactive). It also gave a viability [6, 13] of 109% and a viability [6, 14] of 93.5%.
With CCCCC(=O)O[C@]1(C(=O)CO)CC[C@H]2[C@@H]3CCC4=CC(=O)CC[C@]4(C)[C@H]3[C@@H](O)C[C@@]21C the viability [1] was 111%, the Her2 level [2] was 108% (inactive) and the viability [3] was 111% (inactive). The viability [4] was 101% (inactive), the viability [5] was 96.3% (inactive) and the differential viability (reversal) ([6]; H69AR cells + 2 uM doxorubicin) was 3.07% (inactive). The viability [6, 13] was 93.3% and the viability [6, 14] was 96.3%.
In the case of Cc1nc2ccccc2c2nc3ccccc3n12, the growth inhibition [12] is reported as 43.3% (active), the viability increase [7] is reported as -0.65% (inactive) and the viability [9] is reported as 62.4% (inactive). For the same compound, the inhibition [10] was 3.25% (inactive) and the RAM network inhibition [11] was 0.87% (inactive).
With Cc1ncc([N+](=O)[O-])n1CC(O)CCl (configuration not stated) the viability [1] was 99.5%, the Her2 level [2] was 106% (inactive) and the viability [3] was 99.5% (inactive). The viability [4] was 108% (inactive), the viability [5] was 104% (inactive) and the differential viability (reversal) ([6]; H69AR cells + 2 uM doxorubicin) was 0.25% (inactive). For the same compound, the viability [6, 13] was 104% and the viability [6, 14] was 104%.
For O=C1C(=C2CCCCC2)SC(=S)N1Cc1ccco1, the viability increase [7] was -4.02% (inactive), the viability [8] was 80.2% (inactive) and the viability [9] was 84.4% (inactive). For the same compound, the inhibition [10] was 0.825% (inactive) and the RAM network inhibition [11] was 2.66% (inactive).
With Cc1cccc(CN2CCN(C(c3ccccc3)c3ccc(Cl)cc3)CC2)c1 (configuration not stated) the viability [1] was 83%, the Her2 level [2] was 93.5% (inactive) and the viability [3] was 83% (inactive). For the same compound, the viability [4] was 96.4% (inactive), the viability [5] was 96.8% (inactive) and the differential viability (reversal) ([6]; H69AR cells + 2 uM doxorubicin) was 1.06% (inactive). For the same compound, the viability [6, 13] was 95.8% and the viability [6, 14] was 96.8%.
For COc1ccccc1N1CCN(C(CNC(=O)c2ccco2)c2cccnc2)CC1 (configuration not stated), the viability increase [7] was -2.37% (inactive), the viability [8] was 85% (inactive) and the viability [9] was 77% (inactive). The inhibition [10] was 2.23% (inactive) and the RAM network inhibition [11] was -0.32% (inactive).
In the case of C[N+]12CCC(CC1)C(OC(=O)C(O)(c1ccccc1)c1ccccc1)C2 (configuration not stated), the viability [1] is reported as 97.5%, the Her2 level [2] is reported as 96.5% (inactive) and the viability [3] is reported as 97.5% (inactive). The viability [4] was 100% (inactive), the viability [5] was 90.7% (inactive) and the differential viability (reversal) ([6]; H69AR cells + 2 uM doxorubicin) was 11.9% (inactive). For the same compound, the viability [6, 13] was 78.7% and the viability [6, 14] was 90.7%.
With CC(C)Sc1nc(O)c(Cc2ccccc2)c(=O)[nH]1 the growth inhibition [12] was -0.8% (inactive), the viability increase [7] was -0.54% (inactive) and the viability [8] was 104% (inactive). For the same compound, the inhibition [10] was 2.81% (inactive) and the RAM network inhibition [11] was 6.91% (inactive).
